# An excerpt weighted towards active compounds, which were near 8.7% of everything screened.
# G9a block = inhibitors of human histone lysine methyltransferase G9a; G9a H3K9 monomethylation, AlphaScreen, 2 h; Potency, µM (series often up to 102 µM), inactives show top-dose activity, negative = inhibition, actives largely listed as inhibitors; actives 8.8% (n = 350,000); also: % is scaled to controls: 0 for no effect and ±100 for the full control effect; nearly all actives have a fitted effect of over 75% in size
#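 Chemiluminescent proximity detection of H3K9 monomethylation, read after 10 min bead incubation in the dark. Reaction: 20 nM G9a, 500 nM biotin-H3K9 peptide, 20 uM SAM cofactor, 2 h, room temperature, following 15 min enzyme-compound preincubation.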
# 12-LOX inh = ALOX12 (human) lipoxygenase inhibition | P18054 | purified 12hLO, xylenol orange hydroperoxide absorbance | Potency, µM (highest dose often 108 µM), without a hit: top-dose activity change, negative = inhibition, most hits filed as inhibitors | actives 1.1% (n = 580,000) | AID 1671190; also: % is scaled to controls: 0 for no effect and ±100 for the full control effect
# Target sequence (P18054 whole entry, looked up): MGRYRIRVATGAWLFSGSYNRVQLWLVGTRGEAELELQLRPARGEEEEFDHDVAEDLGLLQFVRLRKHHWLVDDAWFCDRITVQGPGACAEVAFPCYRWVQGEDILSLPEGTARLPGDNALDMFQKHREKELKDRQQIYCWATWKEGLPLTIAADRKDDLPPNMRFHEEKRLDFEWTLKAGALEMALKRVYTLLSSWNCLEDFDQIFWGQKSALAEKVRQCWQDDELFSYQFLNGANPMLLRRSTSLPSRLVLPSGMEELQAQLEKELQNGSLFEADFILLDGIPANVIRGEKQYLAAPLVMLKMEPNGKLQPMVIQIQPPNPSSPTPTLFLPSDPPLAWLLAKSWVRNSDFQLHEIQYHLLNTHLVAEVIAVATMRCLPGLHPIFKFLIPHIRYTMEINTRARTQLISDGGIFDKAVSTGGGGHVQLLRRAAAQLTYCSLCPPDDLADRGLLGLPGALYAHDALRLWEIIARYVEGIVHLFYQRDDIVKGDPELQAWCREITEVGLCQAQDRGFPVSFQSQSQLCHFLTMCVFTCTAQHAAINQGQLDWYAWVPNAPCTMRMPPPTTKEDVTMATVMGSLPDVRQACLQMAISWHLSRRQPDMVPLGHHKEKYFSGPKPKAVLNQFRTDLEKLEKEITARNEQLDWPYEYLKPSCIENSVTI
#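 Purified human 12hLO (150 nM final) in 25 mM Hepes, 0.01% Triton X-100, pH 7.0 was preincubated 15 min at room temperature with compound. Then 40 uM arachidonic acid was added, 30 min. Hydroperoxide was read by Fe-XO absorbance ratio 573/405 nm.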
# HP1b chromo inh = inhibitors of HP1-beta chromodomain binding to methylated histone tails; Potency, µM (highest dose often 114 µM), for inactives: top-dose activity change, negative = inhibition, hits mostly inhibitors; AlphaScreen HP1-beta / biotin-H3K9me3 peptide binding; actives 0.56% (n = 390,000); P83916; also: nearly all actives have a fitted effect of over 70% in size
#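 Compound inhibition of the preformed complex between 50 nM HP1-beta and 50 nM biotinylated H3K9me3 peptide was read by AlphaScreen. Buffer was PBS pH 7.4 with 0.01% Tween-20. Incubations ran 30 min at room temperature, with 10 ug/mL donor/acceptor beads.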
# JMJD2A Tudor = JMJD2A Tudor domain (human) inhibition; O75164; AID 504339; AlphaScreen JMJD2A-Tudor / H3K4me3 peptide binding; actives 4.4% (n = 390,000); Potency, µM (titrated, usually from 114 µM), inactives show top-dose activity change, negative = inhibition, most hits filed as inhibitors; also: % is scaled to controls: 0 for no effect and ±100 for the full control effect; nearly all actives have a fitted effect of over 50% in size
# Sfp inh = inhibitors of Bacillus subtilis Sfp phosphopantetheinyl transferase; Biochemical Sfp PPTase activity, qHTS; actives 3.5% (n = 310,000); Q9F4F7; Potency, µM, inactives show largest response in the series, negative = inhibition, actives largely listed as inhibitors;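 also: the enzyme is Sfp with the accession as filed and its product quenches rhodamine fluorescence; 0% = enzyme reaction without inhibitor and -100% = no enzyme wells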
#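 Compounds were incubated with enzyme (final 15 nM) for 15 min at room temperature before substrate addition started the reaction. Fluorescence at 525 nm excitation, 598 nm emission was recorded immediately and after 30 minutes.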
# BAZ2B block = BAZ2B (human) inhibition; AlphaScreen BAZ2B-H3K14Ac peptide displacement; Potency, µM (highest dose often 114 µM), inactives show at the highest dose activity change, negative = inhibition, most hits filed as inhibitors; actives 4.4% (n = 360,000); AID 504333; also: % is scaled to controls: 0 for no effect and ±100 for the full control effect; nearly all actives have a fitted effect of over 60% in size
#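 BAZ2B (50 nM) with biotin-H3(5-23)K14Ac peptide (50 nM) in PBS pH 7.4, 0.01% Tween-20, preformed 30 min, then compound 30 min at room temperature; top concentration 110uM. AlphaScreen streptavidin donor/nickel chelate acceptor beads (10 ug/mL final), 20 min dark, signal read.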
# * = called active by the depositor; i = inactive; ? = inconclusive; nt = no result shown; ! = a repeat was not active; [ ] = dose if it differs, or a comment. Calls follow the shape of the dose curve; as a rule, active = well fitted curve in the direction sought with a large enough effect; inconclusive = small, poorly fitted or top-dose-only effect, or another doubt; inactive = no such curve, though single readings can be large; an effect the other way counts as inactive or inconclusive. Potency is read from the fitted curve at half-maximal effect.
SMILES,G9a block,12-LOX inh,HP1b chromo inh,JMJD2A Tudor,Sfp inh,BAZ2B block
O=C1CCCN1CCCN1C(=O)[C@H]2CN(Cc3ccccc3OC(F)(F)F)C[C@H]2C1=O,nt,23%,nt,nt,nt,nt
COc1cc(C2/C(=C(/O)c3ccc(F)cc3)C(=O)C(=O)N2CCCC(=O)O)ccc1O (centres undefined),nt,?,0%,?,19%,56µM*
CCCNC(=O)c1cc(-c2ccc(OC)cc2OC)nc2ccccc12,nt,13µM*,nt,nt,nt,nt
C=C1CCC[C@]2(C)C[C@H]3OC(=O)C(CNCC(OC)OC)[C@H]3CC12 (some centres undefined),79µM*,7%,-11%,-22%,8%,-16%
O=C(N/N=C/c1ccncc1)c1cccc(S(=O)(=O)N2CCCC2)c1,2%,11%,31%,-21%,nt,-10%
O=C(N/N=C/c1ccc(O)c(O)c1)c1cccc(S(=O)(=O)N2CCCCC2)c1,50µM*,?,5%,?,-23%,?
CC(=O)c1cnn(-c2cc(Nc3ccc(F)cc3)ncn2)c1C,nt,2%,nt,nt,nt,nt
Cc1c(NC(=O)CN(c2ccc(Cl)cc2)S(C)(=O)=O)c(=O)n(-c2ccccc2)n1C,nt,54%,nt,nt,nt,nt
Cc1cc(C)cc(N2CCC(NC(=O)c3ccc4[nH]ccc4c3)C2=O)c1 (centres undefined),nt,25%,nt,nt,nt,nt
Cc1ccc(S(=O)(=O)N(C)C)cc1NC(=S)NCCCn1ccnc1,-3%,-2%,29%,-25%,19%,nt
COc1ccc(C(CC(=O)N2CCCC(C)C2)c2c(OC)cc(OC)c3c(-c4ccccc4)cc(=O)oc23)cc1 (centres undefined),17%[12.7 µM],?,-10%,45µM*,-14%,45µM*
CCOC(=O)c1c(C)[nH]c(C=Nc2ccccc2)c1O,?,nt,nt,nt,40µM*,?
Cn1c(=O)[nH]c(=O)c2c1nc(N1CCCC1)n2CC(O)COc1ccccc1 (centres undefined),-14%,1%,18%,-16%,-20%,9%
O=C(NC1CCCc2ccccc21)C1(c2ccccc2)CC1 (centres undefined),nt,-10%,nt,nt,nt,nt
Cc1[nH]n(-c2ccccc2)c(=S)c1C=Nc1ccc([N+](=O)[O-])cc1,0.89µM*,?,?,1.8µM*,6.3µM*,10µM*
CSc1ccccc1C(=O)N1CCN(C(C)=O)CC(O)C1 (centres undefined),nt,34%,nt,nt,nt,nt
CN=c1scc(-c2cccs2)n1/N=C/c1ccccc1O,7%[59 µM],-21%,?,-35%[57.1 µM],-15%,?
O=C(CSCc1ccccc1Cl)NNC(=S)Nc1ccccc1,7.9µM*,?,-28%,?,9%,-33%
CCOC(=O)C1=C[C@]2(CC)CCCN3CCc4c(n1c1ccccc41)[C@@H]32,22µM*!,?,26%,-34%,-26%,?
Oc1c(Cl)cc(Cl)cc1C1Nc2ccccc2-n2cccc21 (centres undefined),?,191%,23%,-10%,-7%,-4%
CCOc1ccc(S(=O)(=O)Nc2ccccc2C(=O)NCc2ccco2)cc1,50µM*,-15%,9%,-31%,?,?
Cc1ccccc1-c1cc(C(=O)NCc2cccc(Br)c2)n(CC2CC(c3cccnc3)=NO2)n1 (centres undefined),nt,40µM*,18%,-22%,nt,nt
CCCNC(=O)c1ccc2snnc2c1,2%[59 µM],19%,20%,0%,7%,-4%
N#Cc1ccccc1S(=O)(=O)NC1CCSc2c(F)cccc21 (centres undefined),nt,-4%,nt,nt,nt,nt
Cc1ccc(NC(=O)/C=C\C(=O)N(c2ccc(C(C)C)cc2)C(C(=O)NCc2ccco2)c2ccc(Cl)cc2)cc1 (centres undefined),?,?,24%,-28%,nt,-17%
SMILES,G9a block,12-LOX inh,HP1b chromo inh,JMJD2A Tudor,Sfp inh,BAZ2B block
Cc1ccc(Cn2c(O)c(N=NC(=S)Nc3ccccc3F)c3ccccc32)cc1,11µM*,-6%,-8%,?,8%,40µM*
CN(C)C(=O)CNS(=O)(=O)c1ccc(F)c(Cl)c1,nt,-13%,nt,nt,nt,nt
COC(=O)c1ccc(-n2c(C)cc(C(=O)COC(=O)CNS(=O)(=O)c3ccc(C)cc3)c2C)cc1,?,-10%,-13%,22µM*,8%,-34%
C=CCOc1cccc(C2C(C(=O)c3ccco3)=C(O)C(=O)N2Cc2ccncc2)c1 (centres undefined),?,?,53%,-6%,-24%,-28%
COc1ccc(S(=O)(=O)NCc2ccncc2)cc1NC(=O)c1ccccc1,-10%[0.501 µM],?,10%,-10%,nt,0%
Cc1cccc(C(=O)N2CCC(=O)N([C@H](COCc3cccc(Cl)c3)Cc3ccccc3)CC2)c1,4%[59 µM],?,nt,nt,9%,nt
N#Cc1cccc(CN2CC(COc3ccccc3)C3(C2)CN(c2ccccc2)C3)c1 (centres undefined),nt,46%[176 µM],nt,nt,nt,nt
Cc1ccc(S(=O)(=O)N2CCN(CC(O)COc3ccccc3)CC2)cc1 (centres undefined),16%,1%,-3%,-5%,0%,3%
Cc1ccc(S(=O)(=O)NNc2nc3ccccc3nc2C(F)(F)F)cc1,1.4µM*,?,-85%,35µM*,11µM*,45µM*
COc1ccc(Nc2nnc(SC(C(=O)Nc3ccc(OC)c(Cl)c3)c3ccccc3)s2)cc1 (centres undefined),20µM*,-5%,1%,-18%,-3%,-14%
Cc1ccc2nc(-c3ccc(O)c(O)c3)cn2c1,nt,18µM*,?,22µM*,56µM*,50µM*
CCCCCn1cnc2c(=S)nc(N)[nH]c21,8.9µM*,?,?,18µM*,2.5µM*,?
CC(=O)CSc1nc(-c2ccccc2)[nH]c1S(=O)(=O)c1ccc(C)cc1,-7%[59 µM],4%,38%,-9%,nt,-20%
COc1ccc(-c2nc(CS(=O)CC(=O)NC3CCCCC3)c(C)o2)cc1OC (centres undefined),?,nt,39%,-5%,-3%,-15%
COc1ccc(S(=O)(=O)N2CCN(Cc3ccc(OC)c(OC)c3)CC2)cc1,nt,13%,55%,-8%,8%,7%
O=C(c1ccccc1F)N1CCC2(CC1)CC(Cc1ccccc1)=NO2,nt,0%,nt,nt,nt,nt
CC(=O)C1=C(O)C(=O)N(Cc2ccco2)C1c1ccc2c(c1)OCO2 (centres undefined),50µM*,?,13%,-29%,-11%,-7%
CCNC(=S)NNC(=S)NCc1ccccc1,10µM*,7%,6%,1.3µM*,56µM*,-27%
CC1(C)CC(=O)C(Sc2ccccc2)=C(O)C1,45µM*,9%,59%,3%,-12%,-12%
Cc1csc(N/N=C/c2ccc(O)c([N+](=O)[O-])c2)n1,14µM*,?,?,45µM*,32µM*,4.5µM*
O=C1NCCN1Cc1ccccc1,8%,9%,9%,9%,11%,7%
Cc1ccc(NC(=O)CC(C)n2ccnc2)cc1Cl (centres undefined),nt,-36%,nt,nt,nt,nt
COc1ccc(-c2nc(SCC(=O)NC3CCCC3)c(-c3ccccc3)[nH]2)cc1OC,?,2%,-17%,?,nt,-35%
CSc1nc2c(=S)[nH]c(=S)[nH]c2s1,nt,14µM*,nt,nt,nt,nt
CC1(C)CC(=O)C(C(c2ccco2)C2C(=O)CC(C)(C)CC2=O)C(=O)C1,?,?,51%,?,50µM*,-25%

# Screens: PubChem BioAssay, National Center for Advancing Translational Sciences (NCATS)
